Assay outcomes deposited in PubChem BioAssay by several laboratories.
AI-2 QS mod – modulates the Vibrio harveyi AI-2 quorum sensing system; Vibrio harveyi JMH597 AI-2 luminescence/OD600 ratio, 9 h; active compounds read low; strain lacks LuxN and CqsS sensors; 0 = neutral-control median; activity change, % at 7.5 µM; hit rate 0.4% among 300,000; AID 2094; in the data active = activity change below about -75%, passing the limit was not always enough;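 also: luminescence divided by OD600 gain over 9 h not by final OD600 alone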
ATG4B inhibitor – inhibitors of human ATG4B cysteine protease. hit rate 0.51% among 340,000. ATG4B cleavage of LC3-PLA2, NBD-HPC fluorescence, 1 h. inhibition, % at 8.33 µM; in the data active = inhibition above about 40%
Target sequence (Q9Y4P1 whole entry, looked up): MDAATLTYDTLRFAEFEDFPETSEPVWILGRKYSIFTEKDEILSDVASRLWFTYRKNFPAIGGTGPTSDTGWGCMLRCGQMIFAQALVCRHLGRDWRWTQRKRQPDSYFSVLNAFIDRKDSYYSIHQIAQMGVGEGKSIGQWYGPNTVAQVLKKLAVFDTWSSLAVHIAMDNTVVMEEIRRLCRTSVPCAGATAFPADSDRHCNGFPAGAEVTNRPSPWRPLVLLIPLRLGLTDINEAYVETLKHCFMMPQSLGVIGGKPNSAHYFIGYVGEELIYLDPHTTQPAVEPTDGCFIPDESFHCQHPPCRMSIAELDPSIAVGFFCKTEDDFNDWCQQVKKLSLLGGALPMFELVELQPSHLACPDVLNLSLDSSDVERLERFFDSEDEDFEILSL
Efflux pump mplx – antifungal efflux pump inhibition, Nile Red retention | S. cerevisiae Candida pump triplex | inhibition, % at 10 µM | hit rate 0.44% among 330,000 | AID 485275;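 active = plate passing quality check with inhibition over a set limit, or well fluorescence over plate mean plus 4 SD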;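 also: Nile Red retained in pooled yeast measured as flow cytometry median fluorescence; 0% = buffer negative control and 100% = Enniatin B positive control; higher means more Nile Red kept so more efflux inhibition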
V-ATPase pHluor – yeast V-ATPase proton transport regulation by pHLuorin; response, % at 10 µM; S. cerevisiae, pHLuorin cytosolic pH fluorescence; hit rate 0.37% among 350,000; in the data active = response mostly above about 7.3%, no sharp cut-off; inactive = mostly below about 5.4%; also: actives read high
Mot1-301 SUMO – SUMOylation pathway inhibition by Mot1-301 growth rescue. growth rescue, % at 18.8 µM. hit rate 1% among 320,000. S. cerevisiae Mot1-301 growth rescue, ATP luminescence, 38.5C; percent above DMSO median, 100 means doubled. AID 2716;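 active = every valid replicate shows activation above 250% relative to neutral control wells; inactive = the rest, any valid replicate at or below 250%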;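 also: OY570 slx delta 5 strain wells were the positive control but not used for scaling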
Cmpd fluor yeast – flagged as fluorescent in efflux inhibitor counter-screen. hit rate 4% among 1,700. fluorescence ratio to DMSO, % at 10 µM. S. cerevisiae AD/pABC3, compound fluorescence, flow cytometry. shares compounds with Efflux pump mplx;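 active = fluorescence ratio to DMSO above its plate's cutoff, the plate mean ratio plus 5 SD, cut at about 210% in these data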;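 also: unstained yeast with no Nile Red so the signal is compound autofluorescence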
Mdr1 pump inh – blocks the Candida albicans Mdr1 efflux pump in yeast; shares compounds with Efflux pump mplx; S. cerevisiae AD/CaMDR1, Nile Red efflux, flow cytometry; inhibition, % at 10 µM; hit rate 1% among 1,700; in the data active = inhibition above about 26%;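 also: 0% = DMSO vehicle and 100% = reference inhibitor; higher means more Nile Red retained so more efflux inhibition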
CaCdr2 efflux inh – blocks the Candida albicans Cdr2 efflux pump in yeast; shares compounds with Efflux pump mplx; S. cerevisiae AD/CaCDR2, Nile Red retention, flow cytometry; Nile Red retention ratio vs DMSO, % at 10 µM; hit rate 4% among 1,700; AID 588520; in the data active = Nile Red retention ratio vs DMSO above about 190%;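 also: higher ratio means more blocking of Cdr2 efflux of the dye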
Cdr1 pump inh – Candida Cdr1 efflux pump inhibition; inhibition, % at 10 µM; AID 588522; shares compounds with Efflux pump mplx; hit rate 1% among 1,700; S. cerevisiae AD/CaCDR1, Nile Red efflux, flow cytometry;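 active = inhibition above the screen-wide mean plus twice its standard deviation, cut at about 32% in these data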
* = called active by the depositor; . = no result shown; + = active, no number. Compounds with a hit are over-represented: about 2.5% of the library has one in this group of screens.

SMILES	AI-2 QS mod	ATG4B inhibitor	Efflux pump mplx	V-ATPase pHluor	Mot1-301 SUMO	Cmpd fluor yeast	Mdr1 pump inh	CaCdr2 efflux inh	Cdr1 pump inh
O=[N+]([O-])c1ccc(N2CCN(c3ccccc3Cl)CC2)cn1	-15	5	0	-1	-10	.	.	.	.
Cc1nnc(SCC(=O)c2ccc(Cl)cc2)s1	21	9	0	-2	-6	.	.	.	.
CC(C)N(C(=O)[C@H]1C[C@H](CC(=O)NCCCn2ccnc2)C(=O)N2CCc3c([nH]c4cc(CCC(=O)N(C)C)ccc34)[C@]12C)C(C)C	.	-11	0	0	.	.	.	.	.
CCCNC(=O)c1cccc(Cn2nc(C)c(Br)c2C)c1	1	6	0	6	229	.	.	.	.
COc1cc(C(=O)NC(C)Cc2ccccn2)ccc1OC1CCN(C(C)=O)CC1 (configuration not stated)	13	2	.	3	.	.	.	.	.
Clc1ccc(CSc2nnc(-c3ccncc3)o2)cc1	-70	-14	0	-1	-25	.	.	.	.
CC(=O)Oc1ccc(-c2cc3c(OC(C)=O)cc(OC(C)=O)cc3oc2=O)cc1	2	6	0	1	-25	.	.	.	.
CCOc1ccc(NC(=O)CC(c2ccccc2)c2ccc(F)cc2)cc1 (configuration not stated)	23	0	1	-2	49	.	.	.	.
COc1ccc(NS(=O)(=O)c2cc(NC(=O)c3cccnc3Cl)ccc2N2CCCC2)cc1	42	-11	0.5*	-5	.	116	0	99	0
CCC(=O)N1CCC2(CC1)Oc1ccc(Cl)cc1C(=O)C21CC(c2ccc(Cl)cc2)=NO1 (configuration not stated)	15	0	0	-1	19	107	0	108	0
Cc1cccc(C(=O)NC(=S)Nc2ccc(Cc3ccncc3)cc2)c1	14	25	0.7*	-3	-21	103	0	121	0
COc1ccc(C(=O)NC2CCCc3c2cnn3-c2ccccc2F)o1 (configuration not stated)	-1	36	-1	0	73	95	0	107	0
Cc1ccc(-n2nc3c(=O)n(CCCC(=O)NCCN4CCN(C)CC4)nc(C)c3c2C)cc1	15	11	5.4*	-6	-17	104	0	98	0
O=C(Nc1cc(NC(=O)c2ccccc2F)ccc1Cl)c1ccccc1	3	4	0	3	4	.	.	.	.
Cc1nn(C)cc1/C=N\NC(=O)c1csc2c1CCCC2	-1	13	7.4*	3	-9	109	0	106	0
COC(=O)C1=C(C)N(c2cc(C)cc(C)c2)/C(=C/c2ccc(O)cc2)C1=O	34	-14	0.7*	-3	-9	114	0	101	0
COC(=O)c1sc(NC(=O)CSc2nnc(Cn3nnc4ccccc43)n2C)nc1C	0	11	14*	.	-2	105	0	94	0
COc1ccc2c(-c3ccc(OCCN4CCOCC4)cc3)c(-c3ccccc3OC)sc2c1	.	0	1	3	.	105	0	94	0
COc1ccc(CC(=O)OCC(=O)Nc2ccc(C(=O)Nc3ccc(OC)cc3)cc2)cc1	27	-5	0	-2	0	.	.	.	.
CCn1cc(/C=C/c2cc[n+](C)cc2)c2ccccc21	13	-5	5.0*	0	165	726*	3	112	3
CC(C)(C)C1CCC(OC(=O)C[N+]2(C)CCCC2)CC1 (configuration not stated)	18	-2	0.5*	-2	-4	100	0	260*	0
S=C(NCCCN1CCOCC1)N1CCN(c2nc(-c3ccccc3)cs2)CC1	16	-13	1.3*	-4	-4	89	0	97	0
CCN(CC)c1ccc(NC(=O)CSC(=O)c2ccccc2)cc1	.	-2	0	-5	25	.	.	.	.
COc1ccc(CNC(=O)Nc2ccc(OC)cc2)cc1	-5	-1	0	-1	-6	.	.	.	.
CC(C)(C)c1cc(C(c2cccnc2)N2CCN(CCO)CC2)cc(C(C)(C)C)c1O (configuration not stated)	128	-8	0.4*	2	33	90	0	87	0
SMILES	AI-2 QS mod	ATG4B inhibitor	Efflux pump mplx	V-ATPase pHluor	Mot1-301 SUMO	Cmpd fluor yeast	Mdr1 pump inh	CaCdr2 efflux inh	Cdr1 pump inh
CC1CCCC(C)N1C(=O)COC(=O)c1cccnc1Cl (configuration not stated)	.	-6	0	-1	1	.	.	.	.
CC1C(=O)N(Cc2cn(Cc3ccco3)nn2)CCS(=O)(=O)N1Cc1ccc(-c2ccc(Cl)c(Cl)c2)cc1 (configuration not stated)	.	.	.	-3	.	.	.	.	.
O=C(O)CC(NCc1ccco1)C(=O)OCC1CCCO1 (configuration not stated)	18	-11	0.7*	0	-9	104	0	94	0
CC1CC(=O)N(CC(=O)Nc2ccc3c(c2)OCCO3)c2ccccc2S1 (configuration not stated)	-9	-4	0	0	-14	531*	5	109	0
Cc1cc(C)c(S(=O)(=O)/N=C2\C=C(Nc3ccc(C(=O)O)cc3)C(=O)c3ccccc32)c(C)c1	38	17	0	0	-32	.	.	.	.
Cc1nn2c3c(cnc2c1-c1ccccc1)C(=O)CCC3	10	2	0.6*	2	4	106	0	103	0
COc1cccc(CN(CC(=O)NCC2CCCO2)C(=O)CCC(=O)Nc2cc(C)on2)c1 (configuration not stated)	4	-3	0	6	.	124	0	110	0
CC(Sc1nc2c(cc1C#N)CCCCC2)C(=O)O (configuration not stated)	19	4	0	.	4	.	.	.	.
COc1ccc(/C=C2\SC(=S)N(CCC(=O)NC3=NCCS3)C2=O)cc1OC	6	-1	5.5*	-2	7	109	0	110	0
O=C(CCNS(=O)(=O)c1ccccc1)OCC(=O)c1ccc[nH]1	11	-5	0	1	12	.	.	.	.
CCN(c1ccc(OC)cc1)S(=O)(=O)c1nnc(NC(=O)c2ccc(C)cc2)s1	11	1	0	3	-14	.	.	.	.
CCCCOc1ccc(NC2=NC3(CCCC3)N=C(N)N2)cc1	23	-16	0.6*	-3	0	102	0	114	0
Cn1cnc(S(=O)(=O)NCc2ccc(Br)cc2)c1	18	-2	0	4	-9	.	.	.	.
